A short description of test [1]: Nuclear factor erythroid 2-related factor 2/antioxidant responsive element (Nrf2/ARE) small molecule agonists: qHTS cell viability counter screen in human keratinocytes (AID 1919968; active = well fitted curve in the direction sought with a large enough effect in the repeat runs; an effect the other way counts as inactive or inconclusive; also: nearly all actives have a fitted effect of over 55% in size; also: potency is read from the fitted curve at half-maximal effect). The gist of the method:
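Cells of the KeratinoSens line were plated at 1,500 per well and left for 5 h before compound transfer from DMSO stocks. After a 23 h incubation (37 C, 5% CO2), CellTiter-Fluor was added. Signal was taken as fluorescence intensity 1 h later.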

Test [2] can be described thus: G protein-coupled receptor (GPCR) small molecule agonists, calcium flux assay: HEK293 wild type cell line counter screen (AID 1920065). A digest of the protocol: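 Tox21 10K compounds, 15 concentrations each in triplicate, pin-transferred in DMSO onto dye-loaded cells; kinetic read at 480/540 nm for 3 min, 1 s intervals.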
On the technique in general: Calcium assays in cells follow changes in intracellular calcium, usually with a dye or a luminescent sensor.

The nature of test [3]: p53 small molecule agonists, cell-based qHTS assay with human liver microsomes (AID 1963577). The gist of the method: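 p53RE-bla cells, 4,000/well, compound added after 5 h, with human liver microsomes 0.5 mg/mL and NADPH 0.5 mg/mL final; 16 h at 37 C, then LiveBLAzer 2 h RT, fluorescence.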
Test [4] can be described thus: p53 small molecule agonists, cell-based qHTS assay with rat liver microsomes (AID 1963578). The gist of the method:
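p53RE-bla cells, 4,000/well, pre-incubated 5 h, then given compounds plus rat liver microsomes (0.5 mg/mL final) and NADPH (0.5 mg/mL final). Incubation 16 h at 37 C; beta-lactamase reporter read by LiveBLAzer fluorescence after 2 h at room temperature.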
For orientation: In qHTS, concentration-response curves come from the screen itself.

A short description of test [5]: p53 small molecule agonists, cell-based qHTS assay with human liver microsomes: qHTS cell viability counter screen (AID 1963579). Also: nearly all actives have a fitted effect of over 45% in size. Also: potency is read from the fitted curve at half-maximal effect. A digest of the protocol:
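p53RE-bla cells, 4,000/well, dosed 5 hours after plating, with human liver microsomes (0.5 mg/mL final) plus NADPH (0.5 mg/mL final), 16 hours at 37 C. Viability read as CellTiter-Glo luminescence after 30 min at room temperature.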

A short description of test [6]: p53 small molecule agonists, cell-based qHTS assay: qHTS cell viability counter screen (AID 1963581). Also: nearly all actives have a fitted effect of over 45% in size. Also: potency is read from the fitted curve at half-maximal effect. The gist of the method:
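ATP content measured by luminescence in HCT-116 p53RE-bla cells treated 16 h at 37 C, same wells as the reporter screen.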

Test [7] is described as follows: p53 small molecule agonists, cell-based qHTS assay (AID 1963582; active = well fitted activation curve with a large enough effect in the signal ratio in the repeat runs, not every such curve was filed as active; the % refers to the signal ratio). A digest of the protocol: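 16 h compound exposure (37 C) of p53 response element–bla cells, preceded by 5 h recovery at 37 C/5% CO2; read-out via LiveBLAzer B/G FRET substrate, 2 h RT, fluorescence intensity.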
In test [8] the target is 5-hydroxytryptamine receptor 2A (Homo sapiens) (UniProt P28223). The experiment in a line: 5-hydroxytryptamine receptor 2A (HTR2A) small molecule antagonists, cell-based qHTS assay (AID 1963586). Also: nearly all actives have a fitted effect of over 45% in size. Also: potency is read from the fitted curve at half-maximal effect. A digest of the protocol:
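CHO cells stably expressing human HTR2A were plated for 18 h at 37 C, then loaded with calcium dye for 1 h. Compounds were preincubated 5 min at room temperature before DOI (4 nM solution) was added. Kinetic fluorescence was read for 3 min.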

Test [9] has the same target. The experiment in a line: 5-hydroxytryptamine receptor 2A (HTR2A) small molecule agonists, cell-based qHTS assay (AID 1963587). Also: nearly all actives have a fitted effect of over 30% in size. Also: potency is read from the fitted curve at half-maximal effect. The gist of the method:
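HTR2A-CHO cells, plated 18 h at 37 C/5% CO2, dye-loaded 1 h at 37 C; compounds in DMSO added by pin tool (agonist mode). Intracellular calcium flux read as kinetic fluorescence on FDSS over 2 min at 1 s intervals.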

The target in test [10] is Muscarinic acetylcholine receptor M1 (Homo sapiens) (UniProt P11229). The experiment in a line: Cholinergic receptor muscarinic 1 (CHRM1) small molecule antagonists, cell-based qHTS assay (AID 1963588). Also: nearly all actives have a fitted effect of over 40% in size. Also: potency is read from the fitted curve at half-maximal effect. The gist of the method: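 Compounds were tested at 15 concentrations in three independent runs. Dye-loaded CHRM1-CHO cells were exposed 5 min at room temperature before stimulation by acetylcholine added at 50nM. Intracellular calcium was read kinetically on FDSS for 3 min.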

The target is the same in test [11]. The experiment in a line: Cholinergic receptor muscarinic 1 (CHRM1) small molecule agonists, cell-based qHTS assay (AID 1963589). Also: nearly all actives have a fitted effect of over 35% in size. A digest of the protocol: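 Homogeneous fluorescence calcium flux, agonist mode. Human M1-expressing CHO cells; compound dosed at 15 concentrations, three independent runs; signal sampled every 1 sec.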
The nature of test [12]: cAMP Responsive Elements (CRE) small molecule agonists, cell-based qHTS assay (AID 1963590). The gist of the method: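 HEK 293T cells stably bearing CRE-bla were plated at 2,000 cells per well and rested 18 h. Compounds, positive controls or DMSO were added for 3 h at 37 C. LiveBLAzer B/G substrate was then loaded for 2 h at room temperature.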
Test [13] is described as follows: cAMP Responsive Elements (CRE) small molecule antagonists, cell-based qHTS assay (AID 1963591; active = well fitted inhibition curve with a large enough effect in the signal ratio in the repeat runs, not every such curve was filed as active; the % refers to the signal ratio). A digest of the protocol: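 First, CRE-bla HEK293T cells settled 18 h at 37 C. Next, compound and 0.25 uM final NKH477 were applied for 3 h. Last, LiveBLAzer B/G substrate was loaded for 2 h at room temperature.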
Test [14] deals with Beta-2 adrenergic receptor (Homo sapiens) (UniProt P07550). The experiment in a line: Adrenergic beta2 receptor (ADRB2) small molecule antagonists, cell-based qHTS assay (AID 1963592). Also: series mostly up to about 92 µM; nearly all actives have a fitted effect of over 50% in size. A digest of the protocol:
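Assay format: CHO-ADRB2 cells, 18-20hr seeding at 37C/5% CO2, then compound plus 1nM isoproterenol agonist mix for 0.5hr RT. Homogeneous time-resolved fluorescence cAMP detection after 1hr, expressed as 665/615 nm ratio.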

Test [15] addresses D(2) dopamine receptor (Homo sapiens) (UniProt P14416). The experiment in a line: Dopamine D2 receptor (DRD2) small molecule agonists, cell-based qHTS assay (AID 1963594). Also: nearly all actives have a fitted effect of over 35% in size. The gist of the method: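 HEK293 cells stably expressing DRD2 were cultured 24 h at 37 C, then given Ro20-1724 (0.1 mM final) and compounds for 10 min at room temperature. NKH477 (200nM) was then added for 30 min. cAMP was read by HTRF.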

Test [16] addresses Gonadotropin-releasing hormone receptor (Homo sapiens) (UniProt P30968). Nature of the test: Human gonadotropin-releasing hormone receptor (GnRHR) small molecule agonists, calcium flux assay in GnRHR-HEK293 cells (AID 1920063). Also: nearly all actives have a fitted effect of over 35% in size. The gist of the method:
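Compounds dissolved in DMSO are pin-transferred onto dye-loaded GnRHR-HEK293 cells, which were seeded 18 h before at 37 C/5% CO2. Calcium signal is read as fluorescence intensity at 1 s intervals for 3 min.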

For test [17], the target named is KiSS-1 receptor (Homo sapiens) (UniProt Q969F8). The experiment in a line: Human kisspeptin (KISS1R) small molecule agonists, calcium flux assay in KISS1R-HEK293 cells (AID 1920064; active = well fitted curve in the direction sought with a large enough effect in the repeat runs; an effect the other way counts as inactive or inconclusive). The gist of the method:
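Cell line: HEK293, stable human KISS1R. Dye loading 1 h at 37 C after 18 h culture. Read: kinetic fluorescence, 480/540 nm, 3 min at 1 s intervals.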

A short description of test [18]: p53 small molecule agonists, cell-based qHTS assay with rat liver microsomes: qHTS cell viability counter screen (AID 1963580). Also: nearly all actives have a fitted effect of over 45% in size. A digest of the protocol: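 Counter screen for cytotoxicity under metabolic activation: rat liver microsomes and NADPH, 0.5 mg/mL final each, added with compounds to p53RE-bla HCT-116 cells; 16 h at 37 C, then ATP luminescence read.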
For test [19], the target named is D(2) dopamine receptor (Homo sapiens) (UniProt P14416). Nature of the test: Dopamine D2 receptor (DRD2) small molecule antagonists, cell-based qHTS assay (AID 1963595; active = well fitted inhibition curve with a large enough effect in the signal ratio in the repeat runs, with a control signal flat; the % refers to the signal ratio; also: potency is read from the fitted curve at half-maximal effect). A digest of the protocol: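 Stable D2 receptor HEK293 line, 24 h after seeding. Compound preincubated 10 min, then quinpirole (12 nM) with forskolin analogue NKH477 (200 nM), 30 min, room temperature. Detection by time-resolved FRET of cAMP.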

In test [20] the target is Beta-2 adrenergic receptor (Homo sapiens) (UniProt P07550). The experiment in a line: Adrenergic beta2 receptor (ADRB2) small molecule agonists, cell-based qHTS assay (AID 1963593).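 Also: CHO cells stably overexpressing human ADRB2.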 The gist of the method:
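CHO cells stably over-expressing ADRB2 were plated overnight at 37C, then dosed with compounds plus a stimulation mix containing 100uM IBMX and 25uM Ro-20-1724 for 0.5hr at room temperature. cAMP was measured by HTRF competition, 1hr.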

Where “and” joins values, the source holds several entries; their conditions need not be identical. Equal values may be shown once. Inconclusive results are not listed. The source holds several records for some structures; these can differ, active in one and inactive in another. Calls of active or inactive are those of the source. Unless noted, calls follow the shape of the full dose curve.

Chain of Gonadotropin-releasing hormone receptor (Homo sapiens) (P30968 whole entry, looked up): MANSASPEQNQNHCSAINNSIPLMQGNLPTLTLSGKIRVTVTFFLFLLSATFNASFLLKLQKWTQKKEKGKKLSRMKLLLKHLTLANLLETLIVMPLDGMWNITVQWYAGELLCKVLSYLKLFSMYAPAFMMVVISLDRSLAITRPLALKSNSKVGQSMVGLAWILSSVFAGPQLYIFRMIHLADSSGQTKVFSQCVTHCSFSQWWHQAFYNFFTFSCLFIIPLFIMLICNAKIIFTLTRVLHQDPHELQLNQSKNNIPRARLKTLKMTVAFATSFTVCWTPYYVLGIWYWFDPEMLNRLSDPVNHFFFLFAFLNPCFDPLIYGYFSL
Chain of 5-hydroxytryptamine receptor 2A (Homo sapiens) (P28223 whole entry, looked up): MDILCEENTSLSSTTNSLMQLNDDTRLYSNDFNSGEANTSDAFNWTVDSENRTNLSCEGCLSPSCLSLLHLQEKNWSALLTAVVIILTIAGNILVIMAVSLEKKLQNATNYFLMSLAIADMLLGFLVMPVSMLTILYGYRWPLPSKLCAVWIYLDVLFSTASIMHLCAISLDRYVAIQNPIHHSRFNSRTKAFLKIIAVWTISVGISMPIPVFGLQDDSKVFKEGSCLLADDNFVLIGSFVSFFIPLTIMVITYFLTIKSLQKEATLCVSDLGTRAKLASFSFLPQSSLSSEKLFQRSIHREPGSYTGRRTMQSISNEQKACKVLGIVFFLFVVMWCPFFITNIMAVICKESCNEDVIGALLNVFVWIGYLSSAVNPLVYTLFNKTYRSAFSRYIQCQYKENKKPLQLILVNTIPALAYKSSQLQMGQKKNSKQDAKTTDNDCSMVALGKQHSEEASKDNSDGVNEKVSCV
Chain of Muscarinic acetylcholine receptor M1 (Homo sapiens) (P11229 whole entry, looked up): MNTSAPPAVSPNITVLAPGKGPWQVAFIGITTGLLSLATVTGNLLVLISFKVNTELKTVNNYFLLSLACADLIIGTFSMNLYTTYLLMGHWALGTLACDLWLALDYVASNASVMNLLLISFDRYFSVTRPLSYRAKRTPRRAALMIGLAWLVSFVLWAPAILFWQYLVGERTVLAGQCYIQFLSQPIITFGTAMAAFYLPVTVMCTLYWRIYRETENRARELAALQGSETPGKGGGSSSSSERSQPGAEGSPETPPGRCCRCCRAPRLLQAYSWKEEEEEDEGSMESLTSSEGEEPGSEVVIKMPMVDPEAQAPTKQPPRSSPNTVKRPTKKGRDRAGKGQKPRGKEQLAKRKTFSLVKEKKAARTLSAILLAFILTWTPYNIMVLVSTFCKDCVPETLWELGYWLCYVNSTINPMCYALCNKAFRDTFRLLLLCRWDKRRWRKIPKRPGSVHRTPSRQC
Chain of Beta-2 adrenergic receptor (Homo sapiens) (P07550 whole entry, looked up): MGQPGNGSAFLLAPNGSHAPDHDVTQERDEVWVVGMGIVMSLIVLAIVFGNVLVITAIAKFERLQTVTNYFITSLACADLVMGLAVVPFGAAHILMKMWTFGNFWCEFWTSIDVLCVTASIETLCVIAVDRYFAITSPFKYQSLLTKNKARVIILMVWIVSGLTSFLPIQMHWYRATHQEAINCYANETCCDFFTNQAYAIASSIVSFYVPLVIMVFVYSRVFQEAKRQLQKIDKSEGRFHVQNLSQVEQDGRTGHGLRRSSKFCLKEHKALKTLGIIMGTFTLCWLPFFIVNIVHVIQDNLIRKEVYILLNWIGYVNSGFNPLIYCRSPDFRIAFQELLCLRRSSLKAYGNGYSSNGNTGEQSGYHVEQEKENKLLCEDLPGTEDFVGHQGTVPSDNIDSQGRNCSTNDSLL
Chain of KiSS-1 receptor (Homo sapiens) (Q969F8 whole entry, looked up): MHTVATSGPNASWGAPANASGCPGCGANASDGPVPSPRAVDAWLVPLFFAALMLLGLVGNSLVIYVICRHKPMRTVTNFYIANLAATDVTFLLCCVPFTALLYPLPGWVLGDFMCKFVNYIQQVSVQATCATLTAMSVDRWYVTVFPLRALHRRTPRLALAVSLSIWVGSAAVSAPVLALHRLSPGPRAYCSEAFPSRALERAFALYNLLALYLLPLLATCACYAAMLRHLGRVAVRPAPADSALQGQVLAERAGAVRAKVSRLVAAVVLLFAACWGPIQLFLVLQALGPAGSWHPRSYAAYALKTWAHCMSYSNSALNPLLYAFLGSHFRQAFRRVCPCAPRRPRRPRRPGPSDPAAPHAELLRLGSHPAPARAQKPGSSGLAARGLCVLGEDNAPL
Chain of D(2) dopamine receptor (Homo sapiens) (P14416 whole entry, looked up): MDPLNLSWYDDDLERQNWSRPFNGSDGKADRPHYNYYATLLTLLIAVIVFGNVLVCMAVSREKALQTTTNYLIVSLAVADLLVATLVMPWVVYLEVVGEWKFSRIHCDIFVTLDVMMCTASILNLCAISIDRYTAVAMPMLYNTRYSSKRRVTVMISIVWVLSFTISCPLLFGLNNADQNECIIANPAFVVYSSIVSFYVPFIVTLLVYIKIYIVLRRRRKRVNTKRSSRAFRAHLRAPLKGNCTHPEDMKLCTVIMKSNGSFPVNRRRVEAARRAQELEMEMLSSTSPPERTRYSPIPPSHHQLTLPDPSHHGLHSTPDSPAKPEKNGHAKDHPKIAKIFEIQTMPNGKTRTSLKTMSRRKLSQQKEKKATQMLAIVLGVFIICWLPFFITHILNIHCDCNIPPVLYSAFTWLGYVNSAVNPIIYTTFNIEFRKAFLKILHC

As to `COC(=O)CCCC(=O)OC`, the Potency result in test [1], in test [2], in test [3], in test [4], in test [5] and in test [6] was “inactive” each time. Besides, the Potency entry in test [7], in test [8], in test [9], in test [10], in test [11] and in test [12] was “inactive” each time. Also, the Potency entry in test [13], in test [14] and in test [15] was “inactive” throughout.
Take `Clc1ccc(Cl)c(Cl)c1Cl`: the Potency result in test [1], in [16], in [17], in [2], in [3] and in test [4] was “inactive” throughout. Besides, the Potency entry in test [5], in test [18], in test [6], in [7], in [8] and in [9] was “inactive” each time. The Potency result in test [10], in [12], in test [13], in test [14], in test [15] and in test [19] was “inactive” throughout.
Consider `CC(=O)CC(=O)N(C)C`, for which the Potency entry in test [1], in test [16], in test [17], in test [2], in [3] and in [4] was “inactive” in each case. For the same compound, the Potency entry in [5], in [18], in test [6], in [7], in test [8] and in [9] was “inactive” throughout. For the same compound, the Potency result in [10], in test [11], in [12], in test [13], in [14] and in test [20] was “inactive” each time. Besides, the Potency result in test [15] and in [19] was “inactive” throughout.
As for `c1ccc2cc3ccccc3cc2c1`, the Potency entry in [1], in test [16], in test [17], in [2], in test [3] and in test [4] was “inactive” throughout. In addition, the Potency result in test [5], in test [18], in [6], in test [7], in test [8] and in [9] was “inactive” each time. Moreover, the Potency entry in test [10], in test [11], in [13], in test [14], in test [20] and in test [15] was “inactive” in each case. For the same compound, in test [19], the Potency result was “inactive”.
Regarding `COc1ccc(O)cc1`, the Potency entry in test [1], in test [16], in test [17], in test [2], in test [3] and in test [4] was “inactive” each time. Also, the Potency entry in test [5], in test [18], in test [6], in test [7], in test [8] and in [9] was “inactive” throughout. Moreover, the Potency result in [10], in test [11], in test [13], in [14], in test [20] and in test [15] was “inactive” each time. The Potency result in test [19] was “inactive”.
For `O=CCCCC=O`, the Potency result in test [1], in [16], in [17], in [2], in test [3] and in [4] was “inactive” throughout. For the same compound, the Potency entry in test [5], in test [18], in test [6], in test [7], in test [8] and in [9] was “inactive” each time. Besides, the Potency entry in [10], in test [11], in [12], in [13], in test [14] and in [20] was “inactive” throughout. Moreover, the Potency entry in test [15] and in test [19] was “inactive” each time.
As to `O=C1CCCCCCCCCCC1`, the Potency entry in test [1], in test [2], in [4], in [5], in test [18] and in [6] was “inactive” in each case. Besides, the Potency entry in test [7], in test [8], in [9], in test [10], in test [11] and in [12] was “inactive” each time. Moreover, the Potency entry in test [13], in [14], in test [20], in test [15] and in test [19] was “inactive” in each case.
As to `CCCCCCCCCCCC[N+](C)(C)Cc1ccccc1`, the Potency was 23.9 µM (active) and 29.7 µM (active) and 11.9 µM (active) in [1]; 44.9 µM (active) and 49.7 µM (active) and 19.9 µM (active) in [5]; 49.7 µM (active) and 22.3 µM (active) in test [6]; 1.3 µM (active) and inactive and 16.3 µM (active) in test [8]; 48 µM (active) in test [9]; 1.02 µM (active) and 650 nM (active) in test [10]. For the same compound, the Potency result in test [19] was “inactive and 59.2 µM (active) and 29.8 µM (active)”. For the same compound, the Potency entry in [17], in test [18], in test [11], in test [14] and in test [15] was “inactive” each time.
